# Screens from PubChem BioAssay.
# The full list was thinned out, with hits kept by preference.
# DUX4 inh: blocks DUX4-driven transcriptional activation. 293T-iDUX4 ZSCAN4-Gaussia luciferase reporter, 24 h; stronger effect = lower value. activity change, negative = inhibition, % (concentration not given with the values). hit rate 0.8% among 37,000;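 active = mean inhibition of at least 10% in the main channel, exceeding the control channel by a set limit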;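 note: 0% = median of neutral control wells and -100% = median of positive control wells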
# * hit, by the source's call; ! = not active in a repeat.
SMILES,DUX4 inh
CC(C)C#Cc1ccc([C@@H]2[C@@H](CO)N3C(=O)CN(S(=O)(=O)c4ccccc4)C[C@@H]23)cc1,-6.9
COc1cccc(-c2ccc(C3[C@@H]4CN(S(=O)(=O)c5cn(C)cn5)C[C@H]3N4)cc2)c1 (some centres not stated),-33.7*!
COc1ccc2c3c(n(C)c2c1)[C@@H](CO)N(C)CC31CN(C(=O)c2ccccc2F)C1,-35.1*
O=C(NCC1CCCCC1)[C@@H]1[C@@H](CO)[C@@H]2Cn3c(cccc3=O)[C@@H]2N1C(=O)CC1CC1,1.8
COc1ccc2c3c([nH]c2c1)[C@H](CO)N(Cc1ccc(F)cc1)CC31CN(C(C)=O)C1,-3.1
COc1cccc(CN2[C@@H]3CNC[C@H]2C3c2ccc(-c3ccc(C#N)cc3)cc2)c1 (some centres not stated),3.8
O=C1N[C@H](Cc2ccccc2)COCc2cn(nn2)CC[C@H]1Cc1cccc(Cl)c1,0.9
COc1ccc2c3c([nH]c2c1)[C@H](CO)N(C(=O)c1ccccc1)CC31CN(C(=O)CC2CC2)C1,9.8
COc1ccc2c3c([nH]c2c1)[C@H](CO)N(Cc1ccncc1)CC31CN(C(=O)Cc2ccncc2)C1,12.4
COc1cccc(S(=O)(=O)Nc2ccc3c(c2)[C@@H]2C[C@@H](CC(=O)N[C@@H](C)c4ccccc4)O[C@H](CO)[C@@H]2O3)c1,-5.4
COCC(=O)N(C)C[C@H]1Oc2ncc(-c3ccc(F)cc3)cc2C(=O)N([C@H](C)CO)C[C@H]1C,-2.5
O=S(=O)(c1ccccc1)N1CCCCN2[C@H](CO)[C@@H](c3ccc(-c4ccccc4)cc3)[C@@H]2C1,-5.3
C[C@@H]1CN([C@@H](C)CO)C(=O)c2c(c3ccccc3n2C)-c2ccccc2CO[C@@H]1CN(C)C(=O)c1cc(Cl)cc(Cl)c1,-42.2*
COc1cccc(C(=O)Nc2ccc3c(c2)C(=O)N(C)[C@@H]2CC[C@@H](CC(=O)NCc4ccc(F)cc4)O[C@H]2CO3)c1,1.6
COC(=O)C[C@@H]1C[C@H]2c3cc(NC(=O)Nc4ccc(C(F)(F)F)cc4)ccc3O[C@H]2[C@@H](CO)O1,-5.7
C[C@H](CO)N1C[C@H](C)[C@H](CN(C)Cc2ccc(C(=O)Nc3ccccc3N)cc2)OCc2cnnn2CCCC1=O,-16.0*
C[C@H]1CN([C@@H](C)CO)C(=O)c2c(c3ccccc3n2C)-c2ccccc2CO[C@@H]1CN(C)Cc1ccccc1C(F)(F)F,-29.8*
COc1ccc2c3c([nH]c2c1)[C@H](CO)N(Cc1ccccc1F)CC31CN(C)C1,-6.0
COc1ccccc1CN(C)C[C@H]1OCc2ccccc2-c2c(n(C)c3ccccc23)C(=O)N([C@@H](C)CO)C[C@H]1C,1.1
C[C@@H](NC(=O)N(C)C[C@@H]1OCc2ccccc2-c2c(n(C)c3ccccc23)C(=O)N([C@@H](C)CO)C[C@@H]1C)c1ccccc1,13.4
CN(C)C(=O)c1cccc(-c2ccc(C3[C@@H]4CN(Cc5cncnc5)C[C@H]3N4)cc2)c1 (some centres not stated),13.7
CC(C)C(=O)Nc1ccc2c(c1)C(=O)N(C)[C@@H]1CC[C@@H](CC(=O)O)O[C@H]1CO2,-0.8
C[C@@H]1CN([C@H](C)CO)C(=O)c2c(c3ccccc3n2C)-c2ccccc2CO[C@@H]1CN(C)C(=O)Nc1ccc(-c2ccccc2)cc1,-0.7
CCCNC(=O)N1CC2(C1)CN(Cc1ccc(F)cc1)[C@H](CO)c1[nH]c3cc(OC)ccc3c12,-8.3
Cc1ccc(-c2cnc3c(c2)C(=O)N([C@@H](C)CO)C[C@H](C)[C@@H](CN(C)Cc2ccccc2C(=O)O)O3)cc1,-6.2
SMILES,DUX4 inh
O=C(C[C@@H]1CC[C@@H](NC(=O)CC2CC2)[C@@H](CO)O1)NCc1ccc(-c2ccccc2)cc1,9.1
O=S(=O)(c1ccccc1)N1CCCCN2[C@H](C1)[C@H](c1ccc(C#CC3CCCC3)cc1)[C@@H]2CO,-26.4*
Cc1ccccc1S(=O)(=O)N1CCCCN2[C@H](C1)[C@@H](c1ccc(-c3cccnc3)cc1)[C@@H]2CO,-4.8
C[C@H](NC(=O)C[C@@H]1C[C@@H]2c3cc(NC(=O)c4cccnc4)ccc3O[C@@H]2[C@H](CO)O1)c1ccccc1,-4.6
C[C@@H]1CN([C@@H](C)CO)C(=O)c2c(c3ccccc3n2C)-c2ccccc2CO[C@@H]1CN(C)S(=O)(=O)c1ccc(C#N)cc1,3.2
COc1ccc(CNC(=O)C[C@@H]2CC[C@H](NC(=O)CN(C)C)[C@@H](CO)O2)cc1,2.7
C[C@H](CO)N1C[C@H](C)[C@@H](CN(C)C(=O)Nc2ccccc2C(F)(F)F)OCc2ccccc2-c2c(n(C)c3ccccc23)C1=O,-5.6
C[C@@H]1CN([C@H](C)CO)C(=O)c2c(c3ccccc3n2C)-c2ccccc2CO[C@@H]1CN(C)C(=O)c1ccc(F)cc1,-5.5
Fc1cccc(CN2[C@@H]3CNC[C@H]2C3c2ccc(-c3ccccc3)cc2)c1 (some centres not stated),16.0
Cc1cccc(-c2ccc([C@H]3[C@@H](CO)N4C(=O)CN(C(=O)Cc5ccccn5)C[C@@H]34)cc2)c1,5.3
CN(C)CC(=O)Nc1ccc2c(c1)[C@@H]1C[C@@H](CC(=O)NCc3ccc4c(c3)OCO4)O[C@@H](CO)[C@@H]1O2,1.2
O=S(=O)(c1ccccc1)N1CCCCN2[C@H](C1)[C@H](c1ccc(C#Cc3cccnc3)cc1)[C@@H]2CO,-45.3*
CCCC(=O)N1CC2(C1)CN(Cc1ccc(Cl)cc1)[C@@H](CO)c1[nH]c3cc(OC)ccc3c12,-85.0*
COc1ccc2c3c(n(C)c2c1)[C@H](CO)N(C)CC31CN(C(=O)C2CCC2)C1,22.5
N#Cc1cccc(-c2ccc(C3[C@@H]4CN(S(=O)(=O)c5ccccc5)C[C@H]3N4)cc2)c1 (some centres not stated),-41.1*!
O=C(C[C@@H]1C[C@H]2c3cc(NC(=O)c4cccnc4)ccc3O[C@H]2[C@H](CO)O1)NCCc1ccccc1,-0.4
C/C=C/c1ccc(C2[C@@H]3CN(S(=O)(=O)c4ccc(C)cc4)C[C@H]2N3)cc1 (some centres not stated),3.8
CO[C@H]1CN(C)C(=O)c2ccc(NC(=O)C3CCCC3)cc2OC[C@H](C)N(CCC(F)(F)F)C[C@H]1C,-9.7
CCCNC(=O)N1C[C@H]2[C@@H](c3ccccc31)[C@@H](CO)N2Cc1cc(F)ccc1F,0.9
Cc1ccc(-c2ccc([C@@H]3[C@@H](CO)N4CCCCN(S(=O)(=O)c5ccccc5C)C[C@H]34)cc2)cc1,-24.5*
O=C(Cc1ccccc1)N1CC(=O)N2[C@@H](CO)[C@@H](c3ccc(C#CCc4ccccc4)cc3)[C@@H]2C1,0.6
CC(C)[C@@H](C)NC(=O)N(C)C[C@H]1OCc2ccccc2-c2ccccc2C(=O)N([C@H](C)CO)C[C@H]1C,-2.9
O=C(c1ccc(F)cc1)N1C[C@@H]2N[C@H](C1)C2c1ccc(-c2cccnc2)cc1 (some centres not stated),-7.8
CC(C)C(=O)Nc1ccc2c(c1)C(=O)N(C)[C@H]1CC[C@@H](CC(=O)NCc3ccc(F)cc3)O[C@H]1CO2,-1.7
N#Cc1cccc(-c2ccc(C3[C@@H]4CN(C(=O)C5CCCCC5)C[C@H]3N4)cc2)c1 (some centres not stated),-52.4*!
